Among all 420,000 compounds or so, about 50,000 (12%) were called active. Where a call stands in place of a potency, no number is given. Not shown: some 26% with an inconclusive outcome. Calls come from the whole dose curve; as a rule, active = well fitted inhibition curve with a large enough effect; inconclusive = small, poorly fitted or top-dose-only effect; inactive = flat fitted curve, though single readings scatter. The sample as a whole holds a higher share of actives than the screen did.
Experiment: qHTS for Inhibitors of human tyrosyl-DNA phosphodiesterase 1 (TDP1): qHTS in cells in presence of CPT; note: nearly all actives have a fitted effect of over 55% in size
Settings: chicken DT40 Tdp1-/-;hTDP1 cells + 20 nM CPT, ATP luminescence, 48 h; series mostly up to 46.2 µM
Method in brief: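 Cell growth measured by CellTiter-Glo luminescence after a minimum 48 h, 37 C compound exposure with 20 nM CPT in Tdp1-knockout DT40 cells stably expressing hTDP1, seeded 400/well; qHTS titration format.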
Potency is the fitted concentration of half-maximal effect.

Structure (SMILES) | Potency
O=C(NCc1cccs1)C(=O)NCC1OCCCN1S(=O)(=O)c1ccc(F)cc1 (configuration not stated) | inactive
CC(C)=C1C2CCC1C1C(=O)N(NC(=O)c3ccco3)C(=O)C21 (configuration not stated) | inactive
Cc1ccc(-n2cnc3ncnc(-c4ccccc4)c32)cc1 | inactive
CCOC(=O)[C@]12CCCC=C1N(Cc1ccc(Cl)cc1Cl)C(=O)[C@H](CC(=O)N1CCCCC1)C2 | 20.6 µM (active)
CCCCN(C)CCCNC(=O)c1cc(-c2cccs2)nc2ccccc12 | 29.1 µM (active)
O=C(Nc1ccc2nc(SCC(=O)N3CCCc4ccccc43)sc2c1)c1ccc(F)cc1 | 5.8 µM (active)
Cc1ccc(C(=O)Nc2c(C(=O)NC(C)(C)C)oc3ccccc23)cc1 | 20.6 µM (active)
CCc1nn(CC(=O)Nc2cccc(C)c2C)c(=O)c2cc3sccc3n12 | inactive
CC1Oc2ccccc2N(Cc2cccnc2)C1=O (configuration not stated) | inactive
Cc1oc2cc3oc(=O)ccc3cc2c1C | inactive
COc1ccccc1C(=O)OCc1cc(=O)n2nc(-c3cccs3)sc2n1 | inactive
O=C(NC1CCCCC1)c1ccc(CNc2c(N3CCOCC3)c(=O)c2=O)cc1 | inactive
CCN(C[C@H]1N[C@@](CC)(C(=O)OC)[C@H]2C(=O)N(Cc3ccccc3)C(=O)[C@@H]12)S(=O)(=O)c1ccccc1 | inactive
O=C(Nc1ccc2c(c1)[C@@H]1C[C@@H](CC(=O)N3CCCCC3)O[C@@H](CO)[C@@H]1O2)NC1CCCCC1 | inactive
S=c1[nH]nc(-c2ccco2)n1/N=C/c1ccccc1 | inactive
CCCCc1c(-c2ccc(Br)cc2)ncn1CCc1ccccc1OC | 1.3 µM (active)
CCOC(=O)C1=C(CN2CCc3ccccc32)NC(=O)NC1c1cc(C)ccc1C (configuration not stated) | 17.8 µM (active)
O=C(NC(=O)c1ccccc1)NC(=O)c1ccccc1 | inactive
O=C(COC(=O)c1cc(=O)[nH]c2ccccc12)NCc1cccc(Cl)c1 | inactive
O=C1CCC[C@@H]2CC(N3CCCCC3)C[C@@H]3CCN1[C@H]23 (some centres not stated) | inactive
CCc1ccccc1N(C)C(=O)C1CCCN(c2ncnc3onc(-c4ccc(F)cc4)c23)C1 (configuration not stated) | 13 µM (active)
CCOC(=O)c1c(NC(=O)c2ccc(Br)o2)sc2c1CCCC2 | inactive
COc1ccc(OC)c(NC(=O)c2ccc3c(c2)C(=O)N(c2ccc(OC(C)=O)cc2)C3=O)c1 | inactive
O=C(c1ccc(Oc2ccc(Cl)cc2)c([N+](=O)[O-])c1)N1CCCC1 | 13 µM (active)
O=[N+]([O-])c1cc(S(=O)(=O)CCCN2CCOCC2)ccc1F | 20.6 µM (active)
COc1cc(OC)cc(C(=O)NCCCn2ccnc2)c1 | inactive

Structure (SMILES) | Potency
O=C(CN1C(=O)CCS(=O)(=O)c2ccccc21)NCc1ccc(F)cc1 | inactive
COc1ccc(-c2n[nH]c(C)c2-c2ccc(OC)c(OC)c2)c(O)c1 | 20.6 µM (active)
CC(C)N1C(=O)N(c2ccccc2)C(C)(O)CC1(C)C (configuration not stated) | inactive
Cc1cccc(NC(=S)N2CCC(O)CC2)c1C | inactive
COc1ccccc1/C=C/CN1CCC(CO)(Cc2ccccc2)CC1 | inactive
Cc1ccc(NC(=O)CSc2nc(=O)n(CCN(C)C)c3c2CCCC3)c(C)c1 | inactive
Cc1ccccc1NC(=O)Cc1nnc(SCC(=O)N2CCN(c3ccccc3)CC2)n1C | inactive
Cc1ccc(-c2noc(CNC(=O)c3ccoc3C)n2)cc1 | inactive
Nc1ccc(S(=O)(=O)NC(=O)c2ccccc2)cc1 | inactive
O=C(CNCc1ccc(Cl)cc1)Nc1cccc(C(=O)O)c1 | inactive
CC(C)c1ccc(NC(=O)Cn2nnc(C(=O)NCCc3ccccc3)c2N)cc1 | inactive
CC(C)Cn1cnc2c1c(=O)n(CC(O)c1ccccc1)c(=O)n2CC(C)C (configuration not stated) | inactive
O=C(CNC(=O)c1ccccc1F)c1ccc(Br)cc1 | inactive
COc1ccc(-c2nc(SCC(=O)N3CCOCC3)n[nH]2)cc1 | inactive
O=C(O)c1ccc(NC(=O)c2cn(-c3ccccc3)nc2-c2ccc(Cl)cc2)cc1 | 20.6 µM (active)
CS(=O)(=O)c1ccc(-c2nnc(NC(=O)c3ccc4c(c3)OCCO4)o2)cc1 | inactive
Cc1ccccc1NC(=O)NCC1CCN(Cc2cccc(Cl)c2)CC1 | inactive
COc1ccc2oc(C(=O)NCC(Cc3ccccc3)N(C)C)c(C)c2c1 (configuration not stated) | inactive
CN1CCN(c2ccncc2S(=O)(=O)N2CCCC2)CC1 | inactive
Cc1cc(C)cc(NC(=O)C2CCCN(S(=O)(=O)c3ccc4[nH]c(=O)ccc4c3)C2)c1 (configuration not stated) | inactive
CC1(C(=O)NS(=O)(=O)c2ccc3ccccc3c2)CCN1C(=O)C1(c2ccc(Cl)cc2)CCC1 (configuration not stated) | inactive
O=C1NC[C@@H](Cc2ccc(O)cc2)N(CCc2cccc(F)c2)C1=O | inactive
Cc1cccc(/C=N/NC(=O)CNc2cccc3ccccc23)n1 | 18.4 µM (active)
Cc1nnc(NCCO)c2ccccc12 | inactive
COc1ccc2oc(=N)c(C(=O)Nc3ccc(Br)cc3)cc2c1 | inactive
Cc1cccc2c(=O)cc(CSc3ccccc3NC(=O)C(C)C)[nH]c12 | inactive

Structure (SMILES) | Potency
COc1cccc(N(C(=O)CNC(=O)c2ccco2)C(C(=O)NC2CCCCC2)c2cccnc2)c1 (configuration not stated) | inactive
Cc1c(CNCCc2ccccc2)c(C(=O)O)c(C)n1-c1ccccc1 | inactive
Brc1ccc(-c2csc(N/N=C/c3cccnc3)n2)cc1 | inactive
CCN(C(=O)CN1CCN(Cc2ccccc2)CC1)c1c(N)n(Cc2ccccc2)c(=O)[nH]c1=O | 11.6 µM (active)
Cc1cc(C)cc(-n2ccnc2SCC(=O)Nc2nc3ccccc3s2)c1 | 18.4 µM (active)
CCOc1ccc(NS(=O)(=O)c2ccc(C(=O)NCC3CCCO3)cc2)cc1 (configuration not stated) | inactive
CC(OC(=O)CNC(=O)c1cccc(F)c1)C(=O)NC1CCCCC1C (configuration not stated) | inactive
Cc1cc(C)c[n+](-c2nc3ccccc3nc2[N-]S(=O)(=O)c2cccs2)c1 | inactive
O=[N+]([O-])c1ccc2nc(-c3ccccn3)[nH]c2c1 | 0.651 µM (active)
COc1cccc(NC(=O)c2cc(S(=O)(=O)N3CCc4ccccc43)cn2C)c1 | inactive
CCc1ccccc1NC(=O)Cc1cn(C)c2ccccc12 | inactive
CC(C)CCN1C(=O)c2ccc(C(=O)Nc3cccc(S(N)(=O)=O)c3)cc2C1=O | inactive
Cc1cccc2c1N(CCOc1ccccc1)C(=O)C2=O | 2.06 µM (active)
COc1ccc(S(=O)(=O)NCCSc2nnnn2-c2ccccc2)cc1 | inactive
CC(=O)Nc1ccc(S(=O)(=O)NCC2CCC(C(=O)NCCc3ccccc3)CC2)cc1 (configuration not stated) | inactive
Cc1cc(C)cc(NC(=O)Cc2csc(C)n2)c1 | inactive
COc1ccc(C(=O)OCc2cc(=O)n3ccsc3n2)cc1F | inactive
COc1ccccc1NC(=O)C1CCCN(c2cc(C)nc3ncnn23)C1 (configuration not stated) | inactive
CCN(CC)CC(=O)c1c[nH]c2ccc(OC)cc12 | inactive
Cc1ccc(OCC(=O)Nc2ccc(NC(=O)c3cccs3)cc2)c(C)c1 | inactive
COc1ccc(-c2nnc(NC(=O)CS(=O)(=O)c3ccc(Cl)cc3)o2)c(OC)c1 | inactive
CSc1nc2nc(-c3cccc(C(F)(F)F)c3)ccn2n1 | inactive
O=c1ccc(S(=O)(=O)N2CCCC2)cn1Cc1nc(-c2ccccc2)no1 | inactive
Cn1c(Cc2cccc3ccccc23)nnc1SCC(=O)N1CCN(c2cccc(Cl)c2)CC1 | 23.1 µM (active)
CCN(CC)CCNCc1ccc(OCc2ccc(Cl)nc2)c(OC)c1 | inactive
CCNC(=S)NCC | inactive

Structure (SMILES) | Potency
CCCS(=O)(=O)c1ncc(Cl)c(C(=O)Nc2scc(-c3ccccc3)c2C(=O)OCC)n1 | 2.31 µM (active)
Cc1ccc(NC(=O)Cc2nc(COC(=O)C(C)NS(=O)(=O)c3ccc(C)cc3)cs2)cc1 (configuration not stated) | inactive
Cc1ccc(S(=O)(=O)NCCC(c2ccccc2)c2ccccc2)cc1C(=O)O | inactive
COc1ccc(CCN2CC(C(=O)OCC(=O)NCc3ccccc3Cl)CC2=O)cc1OC (configuration not stated) | inactive
CC(C)N(C(=O)CSc1nnc(NC2CC2)s1)c1ccccc1 | inactive
Cc1nc2ccc(NC(=S)N3CCC(C)CC3)cc2nc1C | inactive
CCCn1c(=S)[nH]c2ccc(C(F)(F)F)cc21 | inactive
O=C(Nn1c(-c2ccc(Cl)cc2)nc2ccccc2c1=O)c1cccnc1Cl | inactive
Cc1cnc(CN(C)C(=O)C2CCC(=O)N(CCc3cccc(F)c3)C2)[nH]1 (configuration not stated) | inactive
Cc1ccc(CNS(=O)(=O)CCNC(=O)c2ccccc2)cc1 | inactive
O=C(O)CSc1nnc(-c2ccc3c(c2)OCO3)n1-c1ccccc1 | inactive
O=C(C1CCN(S(=O)(=O)c2cnc[nH]2)CC1)N1CCN(Cc2ccc3c(c2)OCO3)CC1 | 20.6 µM (active)
O=C(CN1CCSCC1)N/N=C/c1ccc(F)cc1F | inactive
CC(CC(=O)Nc1ccc(F)cc1F)S(=O)(=O)c1ccc2c(c1)NC(=O)CO2 (configuration not stated) | inactive
CC(C)=CCCC1(C)C=Cc2c(ccc3c2[nH]c2cc(O)c(C)cc23)O1 (configuration not stated) | 16.4 µM (active)
CC(C)[C@H](CO)Nc1nc(Nc2cc(N)cc(Cl)c2)c2ncn(C(C)C)c2n1 | 4.73 µM (active)
C=C(C)CNC(=O)c1ccc(OC2CCN(C(=O)COC)CC2)cc1 | inactive
COC(=O)c1sc(NC(=O)COC(=O)C2CCC2)c(C(=O)OC)c1C | inactive
CN(C)S(=O)(=O)N1CCC(Oc2cccc(C(=O)NCCCC3CCCC3)c2)CC1 | 18.4 µM (active)
Cc1nc2sccn2c(=O)c1S(=O)(=O)NCCc1ccccc1 | inactive
O=C(c1cc2cc(F)ccc2[nH]1)N1CCN(c2ccc(F)cc2)CC1 | inactive
CCOc1ccccc1C1CC(c2ccc(Cl)cc2)Nc2nc(N)nn21 (configuration not stated) | 18.4 µM (active)
CCN(CC)CCNC(=O)c1ccc(NS(=O)(=O)c2ccc3c(c2)OCCO3)cc1 | inactive
O=C(O)c1cc(S(=O)(=O)Nc2ccc3cn[nH]c3c2)ccc1Br | inactive

Reference: PubChem BioAssay AID686979 (National Center for Advancing Translational Sciences (NCATS), 2013)
